The text below walks through data of PubChem BioAssay (NCATS).

For assay [1], the target named is Lysosomal acid glucosylceramidase (Homo sapiens) (UniProt P04062). The assay can be described thus: Glucocerebrosidase-p2 (AID 348; in the data active = potency below about 10 µM; also: potency is read from the fitted curve at half-maximal effect). The note with it: purified GBA, blue fluorogenic substrate, 40 min. The method, boiled down: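 Normal human glucocerebrosidase (0.2 nM) with blue fluorogenic substrate (80 uM final) in citrate/phosphate pH 5.9 with 10mM sodium taurocholate, 0.01% tween-20; 40 min RT, NaOH/glycine stop; fluorescence Ex 365/Em 440; AC50 from a titration from 0.6 nM upwards.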
Lysosomal acid glucosylceramidase (Homo sapiens), sequence (P04062 whole entry, looked up): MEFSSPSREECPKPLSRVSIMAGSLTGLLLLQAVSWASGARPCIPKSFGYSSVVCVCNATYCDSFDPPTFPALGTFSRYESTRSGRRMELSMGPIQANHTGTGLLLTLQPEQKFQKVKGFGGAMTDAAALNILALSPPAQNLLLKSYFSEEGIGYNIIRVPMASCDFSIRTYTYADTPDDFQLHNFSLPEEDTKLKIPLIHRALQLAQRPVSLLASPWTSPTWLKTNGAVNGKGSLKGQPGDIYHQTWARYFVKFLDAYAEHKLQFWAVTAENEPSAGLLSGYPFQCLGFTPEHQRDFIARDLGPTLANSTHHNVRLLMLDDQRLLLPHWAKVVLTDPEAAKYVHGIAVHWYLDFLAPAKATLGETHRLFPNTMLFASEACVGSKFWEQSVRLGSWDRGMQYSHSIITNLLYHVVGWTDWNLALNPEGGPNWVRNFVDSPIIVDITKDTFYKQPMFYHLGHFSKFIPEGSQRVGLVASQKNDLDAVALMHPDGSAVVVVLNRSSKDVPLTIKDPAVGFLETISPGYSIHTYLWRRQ

The nature of assay [2]: AP1 Signaling Pathway (AID 357; active = well fitted curve in either direction with a large enough effect, not every such curve was filed as active;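 also: ME-180 reporter cells stimulated with EGF at its EC50 level; % is scaled to controls: 0 for no effect and ±100 for the full control effect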). The note with it: ME-180 AP-1-bla reporter, EGF-induced, beta-lactamase ratio, 5 h; at 7.69 µM (top of the series) unless noted. The method, boiled down:
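Beta-lactamase reporter under AP-1 response element, ME-180 background. Stimulus: EC50 EGF. Compound exposure 5 h, 37 °C. Detection: CCF4, 2.5 h RT, 460/530 nm. Values: AC50 from titration.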

Assay [3] has as its target Cytochrome P450 1A2 (Homo sapiens) (UniProt P05177). The assay can be described thus: p450-cyp1a2 (AID 410; calls by dose curve; also: potency is read from the fitted curve at half-maximal effect). The method, boiled down: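 Read-out is luminescence from luciferin produced by CYP1A2 demethylation of Luciferin-ME (100uM, at Km). Detection reagent stopped the 60 min NADPH-dependent reaction; signals were normalized to 57 uM furafylline.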
The nature of assay [4]: NFAT Signaling Pathway (AID 444; active = well fitted curve in either direction with a large enough effect, not every such curve was filed as active;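 also: carbachol stimulus at about its EC50 of 1 µM final; % is scaled to controls: 0 for no effect and ±100 for the full control effect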). The note with it: Jurkat NFAT-bla M1, carbachol, beta-lactamase ratio, 5 h; at 7.69 µM (top of the series) unless noted. The method, boiled down:
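Read-out: CCF4 FRET ratio (460 nm/530 nm) after 1 h RT dye loading, used for %activity and AC50 from titration series. Cells: Jurkat NFAT-β-lactamase/M1 line, treated with compound plus 1 uM carbachol for 5 h, 37 °C.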

The nature of assay [5]: Stat Signaling Pathway (AID 446; active = well fitted curve in either direction with a large enough effect, not every such curve was filed as active;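 also: ME-180 cervical cancer cells given 40 pM IL-6 alongside compound; SIE-controlled beta-lactamase reporter measured as 460/530 nm FRET emission ratio; % is scaled to controls: 0 for no effect and ±100 for the full control effect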). The note with it: ME-180 (cervical carcinoma) SIE beta-lactamase reporter, IL-6 stimulated, 5 h; at 7.69 µM (top of the series) unless noted. The method, boiled down:
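FRET read-out (405 nm excitation, 460/530 nm emission) of a beta-lactamase reporter under a STAT-inducible element in ME-180 cervical carcinoma cells. Cells with compound receive 40 pM IL-6 for 5 h. Values are normalised to AC90 stimulation and AC90 JAK-inhibitor controls.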

Assay [6] addresses Glucocorticoid receptor (Homo sapiens) (UniProt P04150). The assay can be described thus: GR-GFP Redistribution (AID 450;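 active = compounds whose dose series gives a full or clear partial fitted curve of increased nuclear translocation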; also: potency is read from the fitted curve at half-maximal effect). The conditions noted are these: U2OS GR-GFP nuclear translocation, laser cytometry, 2 h.
The target is the same in assay [7]. As to the kind of experiment: GR-EFC Redistribution (AID 451; calls by dose curve; also: potency is read from the fitted curve at half-maximal effect). The note with it: CHO-K1 GR-EFC translocation, beta-gal luminescence, 2 h. The method, boiled down: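 Translocation of GR-ED fusion to nuclear EA restores b-gal, read by luminescence after 1 h room-temperature detection. Engineered CHO-K1 biosensor cells, 1,000/well, exposed 2 h at 37 C to titrations up to 46 uM final.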

Assay [8] deals with Mitogen-activated protein kinase 10 (Mus musculus) (UniProt Q61831). The assay can be described thus: JNK3 AlphaScreen Assay (AID 530; active = well fitted curve in either direction with a large enough effect, not every such curve was filed as active;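 also: kinase came from lysate of stimulated human HepG2 cells; signal reports phosphorylation of biotinylated GST-cJun 1-79 at Ser73 with 10 µM ATP; % is scaled to controls: 0 for no effect and ±100 for the full control effect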). The method, boiled down: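 Kinase buffer: 20 mM Tris-HCl pH 7.6, 10 mM MgCl2, 1 mM DTT, 0.1 mM Na3VO4, 0.01% Tween-20; ATP 10 uM. Substrate biotin-GST-cJun(1-79), enzyme from activated HepG2 lysates. Detection by Ser73 phospho-antibody AlphaScreen.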
(Alpha assays give light when donor and acceptor beads are brought close together.)

Assay [9] deals with Cytochrome P450 3A4 (Homo sapiens) (UniProt P08684). As to the kind of experiment: qHTS Assay for Inhibitors and Substrates of Cytochrome P450 3A4 (AID 884). Also: potency is read from the fitted curve at half-maximal effect; nearly all actives have a fitted effect of over 50% in size. The method, boiled down: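 Luminescent readout of luciferin produced by CYP3A4 (20 nM) dealkylation of Luciferin-PPXE, 25 uM (its KM). NADPH-driven reaction ran 60 min at RT after 10 min compound preincubation; data scaled to 57 uM ketoconazole as 100% inhibition.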
Cytochrome P450 3A4 (Homo sapiens), sequence (P08684 whole entry, looked up): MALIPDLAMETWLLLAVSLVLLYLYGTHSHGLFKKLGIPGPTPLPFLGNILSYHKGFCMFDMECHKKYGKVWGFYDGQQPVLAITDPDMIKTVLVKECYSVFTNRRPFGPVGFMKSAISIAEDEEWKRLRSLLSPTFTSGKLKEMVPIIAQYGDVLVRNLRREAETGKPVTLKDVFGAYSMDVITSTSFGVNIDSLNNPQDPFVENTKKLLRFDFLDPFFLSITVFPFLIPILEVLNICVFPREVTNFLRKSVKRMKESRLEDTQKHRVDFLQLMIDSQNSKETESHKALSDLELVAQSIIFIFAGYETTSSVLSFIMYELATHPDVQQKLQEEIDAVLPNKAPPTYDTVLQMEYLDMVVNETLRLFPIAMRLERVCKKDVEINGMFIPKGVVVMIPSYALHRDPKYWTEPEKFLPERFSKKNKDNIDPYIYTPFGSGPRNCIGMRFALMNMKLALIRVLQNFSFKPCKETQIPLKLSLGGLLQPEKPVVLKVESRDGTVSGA
In general terms: In qHTS, concentration-response curves come from the screen itself.

The target is the same in assay [10]. The assay can be described thus: qHTS Assay for Activators of Cytochrome P450 3A4 (AID 885). Also: nearly all actives have a fitted effect of over 65% in size. The method, boiled down: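 Luminescent readout of luciferin formed from 25 uM Luciferin-PPXE (KM level) by 20 nM CYP3A4 in 200 mM KPO4, with 60 min NADPH-driven reaction at room temperature after 10 min compound exposure. Ketoconazole (57 uM) defined 100% inhibition.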

Assay [11] deals with Dual specificity protein kinase CLK4 (Homo sapiens) (UniProt Q9HAZ1). As to the kind of experiment: qHTS Assay for Inhibitors of CDC-like Kinase 4 (Kinase-Glo Assay) (AID 1770). Also: % is scaled to controls: 0 for no effect and ±100 for the full control effect; nearly all actives have a fitted effect of over 65% in size. The method, boiled down:
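Recombinant human Clk4 (25 nM) phosphorylated RS repeat peptide (100 uM) with 1 uM ATP in Tris pH 7.5/MgCl2/EGTA/DTT/Triton buffer for 4.5 h at room temperature. Residual ATP was quantified by Kinase-Glo luciferase luminescence.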

The target of assay [12] is Ubiquitin carboxyl-terminal hydrolase 1 (Homo sapiens) (UniProt O94782). As to the kind of experiment: Inhibitors of USP1/UAF1: Pilot qHTS (AID 504865). Also: nearly all actives have a fitted effect of over 35% in size. Also: potency is read from the fitted curve at half-maximal effect. The method, boiled down:
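USP1/UAF1 complex (1nM) preincubated with compound 15 min at room temperature, then Ub-Rho substrate (150nM final) added. Fluorescence read kinetically at 480/540 nm, 6 reads every 60 seconds. Buffer: 50mM HEPES pH 7.8, 0.5mM EDTA, 0.1 mg/ml BSA, 1mM TCEP, 0.01% Tween-20.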

Assay [13] can be described thus: Primary qHTS for small molecule stabilizers of the endoplasmic reticulum resident proteome: Secreted ER Calcium Modulated Protein (SERCaMP) assay (AID 1508630). Also: % is scaled to controls: 0 for no effect and ±100 for the full control effect. The method, boiled down:
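The SH-SY5Y reporter protocol was run at 3 concentrations up to 38.3 uM (primary) or 11 concentrations (follow-up): 16 h compound, 100 nM thapsigargin for 4 h, then extracellular luciferase luminescence.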

Assay [14] addresses 3',5'-cyclic-AMP phosphodiesterase 4B (Homo sapiens) (UniProt Q07343). The assay can be described thus: qHTS Assay for Inhibitors of PDE-IV (AID 607; active = well fitted activation curve with a large enough effect in the main read-out, with a control signal flat, not every such curve was filed as active; also: % of control where 0% means no effect). The method, boiled down: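 Cell-based read-out of cAMP via a modified cyclic nucleotide-gated channel and membrane potential dye (535/590 nm) in HEK293 cells expressing PDE4 endogenously. Compounds tested up to 22.9 uM final; 100 uM RO 20-1724 reference.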

The target of assay [15] is Cytochrome P450 2C19 (Homo sapiens) (UniProt P33261). As to the kind of experiment: qHTS Assay for Inhibitors and Substrates of Cytochrome P450 2C19 (AID 899). Also: potency is read from the fitted curve at half-maximal effect; nearly all actives have a fitted effect of over 60% in size. The method, boiled down:
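Reactions contain 5nM enzyme, 10uM Luciferin-H EGE (KM) and 50mM KPO4; compound preincubates 10 min at 37C, NADPH regeneration starts turnover for 60 min. Luminescence after detection reagent gives activity.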

Assay [16] deals with Dual specificity protein kinase CLK4 (Homo sapiens) (UniProt Q9HAZ1). The assay can be described thus: qHTS Assay for Inhibitors of CDC-like Kinase 4 (ADP-FP Assay) (AID 1795). Also: % is scaled to controls: 0 for no effect and ±100 for the full control effect; nearly all actives have a fitted effect of over 60% in size. The method, boiled down: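 Recombinant human Clk4 (6.25 nM) phosphorylated RS repeat peptide (100 uM) with 1 uM ATP in Tris pH 7.5/MgCl2/EGTA/DTT/Triton buffer for one hour. ADP was quantified by Transcreener competitive fluorescence polarization against an ADP calibration curve.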
Dual specificity protein kinase CLK4 (Homo sapiens), sequence (Q9HAZ1 whole entry, looked up): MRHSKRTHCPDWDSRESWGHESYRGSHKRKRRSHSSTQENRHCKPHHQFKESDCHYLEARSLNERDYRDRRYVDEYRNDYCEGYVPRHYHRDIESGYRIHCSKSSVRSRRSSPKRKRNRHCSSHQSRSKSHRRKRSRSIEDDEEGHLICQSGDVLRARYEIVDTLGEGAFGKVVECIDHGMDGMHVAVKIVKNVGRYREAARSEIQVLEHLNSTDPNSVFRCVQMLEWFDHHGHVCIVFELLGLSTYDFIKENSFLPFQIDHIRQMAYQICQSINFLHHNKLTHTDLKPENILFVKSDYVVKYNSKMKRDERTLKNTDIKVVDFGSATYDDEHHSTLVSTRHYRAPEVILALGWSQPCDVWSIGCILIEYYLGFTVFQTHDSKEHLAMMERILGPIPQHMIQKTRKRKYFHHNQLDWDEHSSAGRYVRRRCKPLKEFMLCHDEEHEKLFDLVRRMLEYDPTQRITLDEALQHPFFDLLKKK

Assay [17] shares this target. The assay can be described thus: qHTS Assay for Inhibitors of CDC-like Kinase 4 (ADP-Glo Assay) (AID 1771). Also: % is scaled to controls: 0 for no effect and ±100 for the full control effect; nearly all actives have a fitted effect of over 70% in size. The method, boiled down: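 In this ADP-Glo format, 1 uM ATP and 100 uM RS peptide served as substrates for 25 nM Clk4 in Mg2+/EGTA/DTT/Triton buffer; reactions ran 1 hr at room temperature before luminescent ADP quantification.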
In assay [18] the target is Cytochrome P450 2C9 (Homo sapiens) (UniProt P11712). The assay can be described thus: qHTS Assay for Inhibitors and Substrates of Cytochrome P450 2C9 (AID 883). Also: potency is read from the fitted curve at half-maximal effect; nearly all actives have a fitted effect of over 60% in size. The method, boiled down: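 Turnover of Luciferin-H (100uM, KM) by 10nM human CYP2C9 was measured over 60 min at 37C with NADPH regeneration; inhibitors and some substrates reduce luminescence. Data normalized to sulphaphenazole 57uM.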

Structures are written as SMILES. Values without a mark were called inactive. Inconclusive results are not listed. The source made the active and inactive calls. Unless noted, calls follow the shape of the dose curve; as a rule, active = well fitted curve in the direction sought with a large enough effect; inconclusive = small, poorly fitted or top-dose-only effect, or another doubt; inactive = no such curve, though single readings can be large; an effect the other way counts as inactive or inconclusive. Bounds are passed on as bounds.

3',5'-cyclic-AMP phosphodiesterase 4B (Homo sapiens), sequence (Q07343 whole entry, looked up): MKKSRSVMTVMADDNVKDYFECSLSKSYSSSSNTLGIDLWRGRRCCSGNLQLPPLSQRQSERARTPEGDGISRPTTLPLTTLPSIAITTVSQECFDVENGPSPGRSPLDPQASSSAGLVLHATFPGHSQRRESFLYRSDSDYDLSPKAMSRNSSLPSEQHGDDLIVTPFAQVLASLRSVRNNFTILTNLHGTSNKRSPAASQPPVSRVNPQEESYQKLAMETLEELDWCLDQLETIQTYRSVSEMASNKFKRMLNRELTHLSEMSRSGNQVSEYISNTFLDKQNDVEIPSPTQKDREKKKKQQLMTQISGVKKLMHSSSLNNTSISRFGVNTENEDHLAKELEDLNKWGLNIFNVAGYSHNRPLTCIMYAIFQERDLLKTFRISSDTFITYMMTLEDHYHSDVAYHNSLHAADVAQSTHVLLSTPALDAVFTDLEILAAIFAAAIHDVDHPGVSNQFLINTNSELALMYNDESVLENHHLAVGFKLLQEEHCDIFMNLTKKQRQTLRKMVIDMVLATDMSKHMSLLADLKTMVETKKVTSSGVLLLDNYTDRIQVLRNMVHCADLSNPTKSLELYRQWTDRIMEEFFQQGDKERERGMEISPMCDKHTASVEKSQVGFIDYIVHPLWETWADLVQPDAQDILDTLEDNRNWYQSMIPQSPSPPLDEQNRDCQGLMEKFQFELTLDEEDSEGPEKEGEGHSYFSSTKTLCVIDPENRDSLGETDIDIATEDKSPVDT
Glucocorticoid receptor (Homo sapiens), sequence (P04150 whole entry, looked up, the tested form may be a part): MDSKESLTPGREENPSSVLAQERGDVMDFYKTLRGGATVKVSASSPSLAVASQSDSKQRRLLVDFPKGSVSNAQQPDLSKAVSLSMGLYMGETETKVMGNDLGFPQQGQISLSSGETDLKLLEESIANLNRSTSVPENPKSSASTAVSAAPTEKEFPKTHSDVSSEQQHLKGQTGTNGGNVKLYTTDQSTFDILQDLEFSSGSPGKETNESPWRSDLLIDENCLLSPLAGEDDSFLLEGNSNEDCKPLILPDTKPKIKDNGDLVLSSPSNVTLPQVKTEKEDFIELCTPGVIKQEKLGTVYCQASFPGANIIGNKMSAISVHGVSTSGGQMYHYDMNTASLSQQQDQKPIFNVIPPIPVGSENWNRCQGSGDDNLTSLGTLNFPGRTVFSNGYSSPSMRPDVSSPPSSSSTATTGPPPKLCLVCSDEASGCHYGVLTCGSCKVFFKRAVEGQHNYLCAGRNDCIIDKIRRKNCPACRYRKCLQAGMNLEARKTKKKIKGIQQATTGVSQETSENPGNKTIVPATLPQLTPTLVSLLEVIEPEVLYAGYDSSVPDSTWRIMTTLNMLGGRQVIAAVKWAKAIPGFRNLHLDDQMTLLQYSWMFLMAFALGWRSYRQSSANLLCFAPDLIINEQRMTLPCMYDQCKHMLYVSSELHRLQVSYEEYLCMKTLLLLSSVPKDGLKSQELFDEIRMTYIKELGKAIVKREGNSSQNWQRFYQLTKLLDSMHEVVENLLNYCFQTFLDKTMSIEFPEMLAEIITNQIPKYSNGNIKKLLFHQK
Cytochrome P450 1A2 (Homo sapiens), sequence (P05177 whole entry, looked up): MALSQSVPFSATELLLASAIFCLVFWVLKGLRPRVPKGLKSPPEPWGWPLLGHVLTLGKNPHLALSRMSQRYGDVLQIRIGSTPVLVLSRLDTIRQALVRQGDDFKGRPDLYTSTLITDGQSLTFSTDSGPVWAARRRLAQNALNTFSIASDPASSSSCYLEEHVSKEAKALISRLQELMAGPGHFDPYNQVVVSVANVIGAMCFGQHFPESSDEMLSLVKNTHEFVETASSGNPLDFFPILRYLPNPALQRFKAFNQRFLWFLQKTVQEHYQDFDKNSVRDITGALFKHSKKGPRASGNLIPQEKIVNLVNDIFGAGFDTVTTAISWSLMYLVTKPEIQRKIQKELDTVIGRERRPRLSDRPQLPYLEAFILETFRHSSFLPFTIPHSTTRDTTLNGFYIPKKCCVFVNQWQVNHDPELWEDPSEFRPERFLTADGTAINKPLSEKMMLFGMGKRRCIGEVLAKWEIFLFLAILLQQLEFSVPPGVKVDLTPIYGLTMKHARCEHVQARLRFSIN
Ubiquitin carboxyl-terminal hydrolase 1 (Homo sapiens), sequence (O94782 whole entry, looked up): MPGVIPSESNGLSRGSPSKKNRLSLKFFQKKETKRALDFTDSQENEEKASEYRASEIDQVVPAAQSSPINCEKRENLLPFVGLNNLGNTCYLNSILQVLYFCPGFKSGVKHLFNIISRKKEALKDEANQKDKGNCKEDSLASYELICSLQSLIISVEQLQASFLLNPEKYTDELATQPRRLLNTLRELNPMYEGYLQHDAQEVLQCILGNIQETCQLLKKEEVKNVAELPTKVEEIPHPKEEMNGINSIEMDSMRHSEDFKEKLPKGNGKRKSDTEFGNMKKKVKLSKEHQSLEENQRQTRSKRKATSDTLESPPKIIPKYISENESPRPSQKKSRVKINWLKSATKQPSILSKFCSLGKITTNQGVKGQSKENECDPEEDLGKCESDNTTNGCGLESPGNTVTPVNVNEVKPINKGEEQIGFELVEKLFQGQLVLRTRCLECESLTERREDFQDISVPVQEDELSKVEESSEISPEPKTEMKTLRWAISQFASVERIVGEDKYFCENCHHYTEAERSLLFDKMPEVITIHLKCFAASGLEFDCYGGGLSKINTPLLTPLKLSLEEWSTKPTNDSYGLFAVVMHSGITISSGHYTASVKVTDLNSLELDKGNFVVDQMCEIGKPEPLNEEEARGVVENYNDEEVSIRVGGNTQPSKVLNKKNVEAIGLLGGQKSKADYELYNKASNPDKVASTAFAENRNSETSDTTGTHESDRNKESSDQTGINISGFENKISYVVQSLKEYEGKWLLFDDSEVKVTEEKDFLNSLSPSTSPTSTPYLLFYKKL
Cytochrome P450 2C19 (Homo sapiens), sequence (P33261 whole entry, looked up): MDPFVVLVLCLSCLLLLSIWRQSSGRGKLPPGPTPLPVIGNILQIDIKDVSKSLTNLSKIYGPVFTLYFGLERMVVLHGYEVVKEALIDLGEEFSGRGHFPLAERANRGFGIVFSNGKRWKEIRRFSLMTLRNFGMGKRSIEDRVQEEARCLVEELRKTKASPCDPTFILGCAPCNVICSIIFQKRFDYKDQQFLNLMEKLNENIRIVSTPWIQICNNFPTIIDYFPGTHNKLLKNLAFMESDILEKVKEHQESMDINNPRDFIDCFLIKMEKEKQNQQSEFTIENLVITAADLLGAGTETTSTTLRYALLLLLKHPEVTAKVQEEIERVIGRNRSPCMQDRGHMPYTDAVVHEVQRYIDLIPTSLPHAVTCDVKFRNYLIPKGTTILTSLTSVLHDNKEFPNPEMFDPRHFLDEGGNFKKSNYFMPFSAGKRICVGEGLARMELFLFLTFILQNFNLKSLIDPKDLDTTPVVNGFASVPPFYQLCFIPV

Consider `N#Cc1cccc(-c2nc(NCc3cccnc3)c3ccccc3n2)c1`, for which the Potency in assay [1] is more than 11.4 µM; in assay [3] it was 0.251 µM (active); in assay [6] it was more than 46 µM; in [7], more than 46 µM; in assay [9], 5.01 µM (active). Besides, the values for the activity change, negative = inhibition in assay [2] and in assay [4] were -20.1% and 28.2%, respectively. Moreover, the activity, negative = inhibition in assay [5] was -21.4%. Also, the Potency entry in assay [8], in assay [10], in [11] and in assay [12] was “inactive” throughout. Moreover, the result in [13] was inactive.

On to `O=c1c(-c2cccs2)nc2cnc(N3CCNCC3)nc2n1Cc1cccs1`, for which the Potency was more than 11.4 µM in assay [1]; 3.98 µM (active) in [3]; more than 9.22 µM in assay [6]; more than 46 µM in assay [7]; 2.51 µM (active) in assay [9]; 5.01 µM (active) in assay [15]. Also, in assay [12], the Potency was 28.2 µM (active). In addition, the Potency entry in assay [8], in assay [14], in assay [10], in [11] and in [16] was “inactive” in each case. In assay [13], the result was inactive.

`CN(C)c1ncc2nc(-c3cccc(C#N)c3)c(=O)n(C)c2n1`: the Potency in assay [1] was more than 11.4 µM; in assay [6], more than 9.22 µM; in [7] it was more than 46 µM. For the same molecule, in assay [4], the activity change, negative = inhibition was 5.54%. In addition, the activity, negative = inhibition in assay [5] is -1.63%. Also, the Potency result in [8], in assay [14], in assay [11], in [16] and in assay [12] was “inactive” in each case. Also, in [13], the outcome was inactive.

Regarding `COc1ncc2nc(-c3cn(C)c4ccccc34)c(=O)n(CCC#N)c2n1`, the Potency in assay [1] is more than 11.4 µM; in assay [3], 5.01 µM (active); in [6], more than 9.22 µM; in [7] it was more than 46 µM; in assay [9], 6.31 µM (active). For the same molecule, the activity change, negative = inhibition in assay [2] was -17.8%; in [4], -2.23%. In addition, in [5], the activity, negative = inhibition was -7.24%. The Potency entry in [8], in assay [14], in [10], in assay [17], in assay [16] and in [12] was “inactive” throughout. Moreover, the outcome in [13] was inactive.

For `COc1ccccc1CCn1c(=O)c(-c2cn(C)c3ccccc23)nc2cncnc21`, the Potency in assay [1] was more than 11.4 µM; in assay [3], 1.26 µM (active); in [6] it was more than 9.22 µM; in [7], more than 46 µM; in [18] it was 0.316 µM (active); in [9], 2.51 µM (active). For the same molecule, the Potency in assay [15] was 0.316 µM (active). The activity change, negative = inhibition in assay [4] was 19%. The Potency result in [14], in [10], in assay [11], in assay [16] and in assay [12] was “inactive” in each case. In addition, the result in assay [13] was inactive.

Turning to `COCCn1c(=O)c(-c2cccc(C#N)c2)nc2cnc(N3CCOCC3)nc21`, the Potency in assay [1] was more than 11.4 µM; in assay [3], 10 µM (active); in [6], more than 9.22 µM; in assay [7] it was more than 46 µM. The activity change, negative = inhibition is -16.2% in assay [2] and -8.26% in assay [4]. The activity, negative = inhibition in assay [5] is 3.4%. For the same molecule, the Potency entry in [8], in [14], in assay [17], in [16] and in assay [12] was “inactive” throughout. The result in assay [13] was inactive.
